From PubChem BioAssay (NCATS)
Records with an inconclusive call do not appear. A number with no mark means an inactive call. The source made the active and inactive calls. The call rests on the fitted dose curve; in most records, active means well fitted inhibition curve with a large enough effect; inconclusive means small, poorly fitted or top-dose-only effect; inactive means flat fitted curve, though single readings scatter.
On the % scale 0 is the no-effect control and ±100 the full control effect.

Each compound was assayed against Calcium and integrin-binding protein 1 (Homo sapiens) (UniProt Q99828) (assay: Primary qHTS for Identification of Calcium Integrin Binding Protein 1 (CIB1) Competitor (AID 1508620; further: top concentration of the series differs between compounds)). Settings: CIB1-GST / FITC-alphaIIb peptide fluorescence polarization; series mostly up to 114 µM; activity change, negative = inhibition: at the top concentration.
Calcium and integrin-binding protein 1 (Homo sapiens), sequence (Q99828 whole entry, looked up): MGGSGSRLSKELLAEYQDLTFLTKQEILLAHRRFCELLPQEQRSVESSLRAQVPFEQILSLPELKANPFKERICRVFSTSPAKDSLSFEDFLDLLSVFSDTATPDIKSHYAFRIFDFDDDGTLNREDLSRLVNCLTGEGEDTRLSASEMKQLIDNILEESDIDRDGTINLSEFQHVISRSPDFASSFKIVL
Summary of the method: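 Fluorescence polarization competition: GST-tagged CIB1 (1 uM final) preincubated with compound 15 min at room temperature, then FITC-labelled alphaIIb peptide (100 nM final) added. After 15 min at room temperature, polarization read at Ex 480/Em 540.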
With Cc1cccc(CNc2ccc(S(=O)(=O)Nc3nccs3)cc2)c1O the “activity change, negative = inhibition” value was -9.66%. In the case of COc1ccc(C2Nc3ccccc3C(=O)N2CC(C)(C)C)cc1COc1ccc(NC(C)=O)cc1 (stereo not given), the “activity change, negative = inhibition” value is reported as 5.56%. With COc1cc(/C=C2\C(=O)Nc3ccccc32)ccc1O the “activity change, negative = inhibition” value was -2.15%. In the case of COc1cccc(CNc2ccc(S(=O)(=O)Nc3nc4c(C)cccc4s3)cc2)c1O, the “activity change, negative = inhibition” value is reported as -19.2%. For O=C(O)c1cccc(-n2cccc2/C=C2/C(=O)N(Cc3ccc(F)cc3)C(=O)N2Cc2ccc(F)cc2)c1, the “activity change, negative = inhibition” value was -17.3%. With O=C(NCCc1nc2ccccc2n1CCOc1ccccc1[N+](=O)[O-])C1CCCCC1 the “activity change, negative = inhibition” value was -1.21%. For Cc1cc(C)nc(NC(=S)N2CCN(c3ccc(C(F)(F)F)cc3C(F)(F)F)CC2)c1, the “activity change, negative = inhibition” value was -17.3%. For COc1ccc(NC(=O)C(OC(=O)CNC(=O)c2ccccc2)c2ccccc2)c(C)c1 (stereo not given), the “activity change, negative = inhibition” value was -2.14%. In the case of COc1ccc(C2c3c(ncn(CCN4CCOCC4)c3=N)Oc3ccc4ccccc4c32)cc1 (stereo not given), the “activity change, negative = inhibition” value is reported as 9.45%. With O=C1NS(=O)(=O)c2cc(Cl)ccc21 the “activity change, negative = inhibition” value was -0.262%. In the case of Cc1cc(N[S+](=O)([O-])c2ccc(NC(=O)Cc3ccc4c(c3)CCO4)cc2)no1, the “activity change, negative = inhibition” value is reported as -9.3%. In the case of N#Cc1ccc(OC2=NS(=O)(=O)c3ccccc32)cc1, the “activity change, negative = inhibition” value is reported as 0.726%. For Cc1cc(C)nc(NC(=S)N2CCN(c3ccc(Cl)nn3)CC2)c1, the “activity change, negative = inhibition” value was 0.476%. In the case of COc1cc(F)c(S(=O)(=O)N2CCCN(S(=O)(=O)c3ccc(NC(C)=O)cc3)CC2)c(F)c1, the “activity change, negative = inhibition” value is reported as 2.13%. With COc1cccc(OC)c1C1=Nn2c(nnc2-c2ccccc2O)SC1 the “activity change, negative = inhibition” value was -3.31%. With CCCCCCNC(=O)Nc1nnc(-c2ccncc2)s1 the “activity change, negative = inhibition” value was -5.35%. Cc1nnc(-c2cnn(C)c2N)n1CCCn1ccnc1 was tested, and the “activity change, negative = inhibition” value was 2.71%. With CC(=O)Nc1sc2c(c1Br)CCNC2 the “activity change, negative = inhibition” value was 0.502%. Cc1ccc(S(=O)(=O)Nc2cccc3cccnc23)c([N+](=O)[O-])c1 was tested, and the “activity change, negative = inhibition” value was -0.457%. For CCc1c(C)nc2cc(-c3ccc(OC)c(OC)c3)nn2c1N1CCCC1, the “activity change, negative = inhibition” value was -16.8%. With Cc1ccc(NS(=O)(=O)c2cc3c(cc2N(C)C)NC(=O)CC3)cc1C the “activity change, negative = inhibition” value was 2.77%. In the case of FC(F)Oc1ccc(C2=Nn3c(nnc3-c3ccccc3C(F)(F)F)SC2)cc1OCC1CC1, the “activity change, negative = inhibition” value is reported as -4.75%. In the case of CCOC(=O)C1CCN(C(=O)C(C)(C)NC(=O)Nc2ccc(N(C)C)cc2)CC1, the “activity change, negative = inhibition” value is reported as -2.05%. With O=C(OCC#CCSc1nnc(-c2cccc3ccccc23)o1)c1sccc1Cl the “activity change, negative = inhibition” value was -4.7%. Cc1c(P(=S)(c2ccccc2)c2ccccc2)[n+]2ccccc2n1CCCc1ccccc1 was tested, and the “activity change, negative = inhibition” value was -3.19%. With O=C(OCC#CCSc1nnc(-c2cccc3ccccc23)o1)c1ccc2ccccc2c1 the “activity change, negative = inhibition” value was -0.405%. With O=C(CSc1nnc(-c2cccc([S+](=O)([O-])N3CCCC3)c2)n1-c1ccccc1)Nc1ccc(Br)cc1 the “activity change, negative = inhibition” value was 13.7%. In the case of Cc1cc2c(s1)c1cnn(Cc3cccc(Cl)c3F)c(=O)c1n2C, the Potency is reported as “inactive”. With Cc1nc(C(C)N(C)c2ncnc3ccc(-c4ccc5c(c4)OCO5)cc23)cs1 (stereo not given) the “activity change, negative = inhibition” value was -3.3%. N#Cc1c(-c2ccc(OCCOCCOCCN)cc2)no[n+]1[O-] was tested, and the “activity change, negative = inhibition” value was -8.41%. In the case of C[n+]1cc(C(O)(c2ccccc2)c2ccccc2)n2ccccc21, the “activity change, negative = inhibition” value is reported as 2.91%. In the case of O=C(Nc1ccccc1)Nc1nc(Nc2cc(F)cc(F)c2)nc(NC2CCCC2)n1, the “activity change, negative = inhibition” value is reported as -1.92%. In the case of c1cncc(CNc2ncnc3ccc(-c4ccc5c(c4)OCCO5)cc23)c1, the “activity change, negative = inhibition” value is reported as 8.08%. In the case of N#Cc1c(-c2cccc(O)c2)no[n+]1[O-], the “activity change, negative = inhibition” value is reported as 0.79%. In the case of Cc1ccc(NS(=O)(=O)c2cc3c(cc2-c2ccsc2)NC(=O)CO3)cc1C, the “activity change, negative = inhibition” value is reported as 0.612%. With NC(=O)C1CCN(c2nc(-c3ccccc3[N+](=O)[O-])cs2)CC1 the “activity change, negative = inhibition” value was -7.41%. COc1ccc(NC(=O)c2ccc(-c3nc4ccccc4[nH]3)cc2)cc1OC was tested, and the “activity change, negative = inhibition” value was 6.3%. Cc1cc(C=CC#N)cc(C)c1Nc1nc(Nc2ccc3c(c2)OCO3)c2[nH]cnc2n1 was tested, and the “activity change, negative = inhibition” value was -15.5%. In the case of O=C(O)c1ccc(S(=O)(=O)N[C@H](Cc2ccc([N+](=O)[O-])cc2)C(=O)O)cc1, the “activity change, negative = inhibition” value is reported as 0.618%. With Cc1cccc(CNc2ncnc3ccc(-c4ccccc4Cl)cc23)c1 the “activity change, negative = inhibition” value was 2.68%.
